Screening data from PubChem.
JMJD2A Tudor inh = qHTS Assay for Inhibitors of JMJD2A-Tudor Domain; AlphaScreen JMJD2A-Tudor / H3K4me3 peptide binding; Potency, µM (series often up to 114 µM), most hits filed as inhibitors; 390,000 compounds, 4.4% hits; note: nearly all actives have a fitted effect of over 50% in size
Target sequence (O75164 whole entry, looked up, the tested form may be a part): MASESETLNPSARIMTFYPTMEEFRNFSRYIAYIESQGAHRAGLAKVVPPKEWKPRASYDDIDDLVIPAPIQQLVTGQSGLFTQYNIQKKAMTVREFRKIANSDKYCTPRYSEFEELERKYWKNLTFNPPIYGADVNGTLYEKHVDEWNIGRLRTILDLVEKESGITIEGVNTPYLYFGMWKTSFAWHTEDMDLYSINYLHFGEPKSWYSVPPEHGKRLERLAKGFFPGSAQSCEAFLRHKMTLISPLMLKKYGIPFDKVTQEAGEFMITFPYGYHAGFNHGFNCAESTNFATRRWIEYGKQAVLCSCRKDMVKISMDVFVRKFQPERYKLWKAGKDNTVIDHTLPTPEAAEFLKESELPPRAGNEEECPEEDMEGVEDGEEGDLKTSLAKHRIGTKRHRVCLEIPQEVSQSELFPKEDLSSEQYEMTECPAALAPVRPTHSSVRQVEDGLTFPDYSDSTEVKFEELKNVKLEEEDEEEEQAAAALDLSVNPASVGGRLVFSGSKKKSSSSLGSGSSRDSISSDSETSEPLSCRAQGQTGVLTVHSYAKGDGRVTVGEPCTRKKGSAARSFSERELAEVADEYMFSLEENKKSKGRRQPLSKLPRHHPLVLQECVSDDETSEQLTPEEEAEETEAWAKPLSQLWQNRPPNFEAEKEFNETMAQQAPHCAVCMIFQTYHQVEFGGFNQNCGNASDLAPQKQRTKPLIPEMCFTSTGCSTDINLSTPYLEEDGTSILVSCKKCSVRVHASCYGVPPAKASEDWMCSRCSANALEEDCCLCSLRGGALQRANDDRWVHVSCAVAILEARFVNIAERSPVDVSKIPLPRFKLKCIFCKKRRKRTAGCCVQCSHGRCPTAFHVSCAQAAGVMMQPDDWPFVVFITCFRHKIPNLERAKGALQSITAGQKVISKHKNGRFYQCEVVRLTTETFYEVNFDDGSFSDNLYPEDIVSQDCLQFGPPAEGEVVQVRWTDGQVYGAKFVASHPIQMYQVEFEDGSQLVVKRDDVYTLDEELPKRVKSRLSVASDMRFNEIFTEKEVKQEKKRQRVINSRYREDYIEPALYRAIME
BAZ2B inh = qHTS Assay for Inhibitors of BAZ2B; Potency, µM (doses to about 114 µM), usual class: inhibitors; AlphaScreen BAZ2B-H3K14Ac peptide displacement; AID 504333, 2011; Bromodomain adjacent to zinc finger domain protein 2B (Homo sapiens), Q9UIF8; 360,000 compounds, 4.4% hits; note: nearly all actives have a fitted effect of over 60% in size
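BAZ2B 50 nM plus b-H3(5-23)K14Ac 50 nM, PBS pH 7.4/0.01% Tween-20, 30 min RT; compound added (max 110 uM), 30 min RT; streptavidin donor/Ni-chelate acceptor beads 10 ug/mL final, 20 min dark; AlphaScreen read.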
HP1b chromo inh = HTS for Inhibitors of HP1-beta Chromodomain Interactions with Methylated Histone Tails; Potency, µM (series often up to 114 µM), actives largely listed as inhibitors; AlphaScreen HP1-beta / biotin-H3K9me3 peptide binding; 390,000 compounds, 0.56% hits; note: nearly all actives have a fitted effect of over 70% in size
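HP1-beta protein (50 nM final) preincubated 30 min at room temperature with biotinylated H3(1-18)K9me3 peptide (50 nM) in PBS pH 7.4, 0.01% Tween-20, then compound added for 30 min. AlphaScreen streptavidin donor/nickel chelate acceptor beads (10 ug/mL final), 30 min dark, luminescence read.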
GLS inhibitor = qHTS for Inhibitors of Glutaminase (GLS). Glutaminase kidney isoform, mitochondrial (Homo sapiens), O94925. AID 624170, 2012. 410,000 compounds, 0.21% hits. GLS enzymatic activity, qHTS titration. Potency, µM (highest dose often 45.5 µM), most hits filed as inhibitors
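Glutamate formation by hKGA was monitored fluorometrically using coupled glutamate oxidase, HRP and Amplex Red. Substrate was added as 1 mM L-glutamine solution; incubation was 30 min at RT after an initial read.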
G9a block = qHTS Assay for Inhibitors of Histone Lysine Methyltransferase G9a; Histone-lysine N-methyltransferase EHMT2 (Homo sapiens), Q96KQ7; G9a H3K9 monomethylation, AlphaScreen, 2 h; Potency, µM (doses to about 102 µM), hits mostly inhibitors; 350,000 compounds, 8.8% hits; AID 504332, 2011; note: nearly all actives have a fitted effect of over 75% in size
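G9a (20 nM) was preincubated 15 min with compound, then reacted 2 h at room temperature with 500 nM biotin-H3K9 peptide and 20 µM SAM. Monomethyl-H3K9 detected by AlphaScreen using anti-H3K9me1 antibody.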
Hits are given with their value; i = inactive; ? = inconclusive; nt = no result shown; ! = not active in a repeat; [ ] = remark or other dose. Hits are enriched below; roughly 10% of the tested compounds scored in any of these assays. Calls come from the whole dose curve; as a rule, active = well fitted curve in the direction sought with a large enough effect; inconclusive = small, poorly fitted or top-dose-only effect, or another doubt; inactive = no such curve, though single readings can be large; an effect the other way counts as inactive or inconclusive.

SMILES	JMJD2A Tudor inh	BAZ2B inh	HP1b chromo inh	GLS inhibitor	G9a block
CCN(C(=O)CSc1nc2ccccc2n1CC(=O)NCc1ccc(OC)cc1)c1ccccc1	i	i	i	i	i
CCCNC(=O)Cn1nc(-c2ccc(C)c(C)c2)c2cnc3ccc(F)cc3c21	i	i	i	i	i
Cc1[nH]n(-c2ccc(Cl)cc2)c(=O)c1C=Nc1ccc(S(=O)(=O)N2CCOCC2)cc1	i	i	i	i	50µM
CCc1ccccc1NC1=NCC(=O)N1Cc1ccccc1	i	79µM	i	i	45µM
N#C/C(=C\c1ccc(N2CCCCC2)o1)C(N)=O	i	28.2µM	i	i	28.2µM
Cc1cccc(CSc2nnc(-c3ccccn3)n2N)c1	50µM	35µM	i	i	14µM
CCOC(=O)c1cc(C#N)c(SCC(=O)O)[nH]c1=O	31.6µM	?	i	?	?
CCC1CCC(N2CCN(c3ccc([N+](=O)[O-])cc3)CC2)CC1 (stereo not given)	?	70.8µM	i	i	nt
C[C@]12c3[nH]c4cc(-c5ccco5)ccc4c3CCN1C(=O)[C@@H](CC(=O)NCc1ccco1)C[C@@H]2C(=O)N1CCOCC1	?	nt	i	i	nt
Cc1c(/C=C2\SC(=O)N(CC(=O)Nc3ccc4c(c3)OCO4)C2=O)c2ccccc2n1C	i	i	i	?	i
CC(=O)c1c(C)oc2c1cc(NS(=O)(=O)c1ccc(Br)cc1)c1ccccc12	i	i	i	i	i
COc1cccc(-n2c(=O)[nH]cc(C(=O)Nc3ccc(NC(C)=O)cc3)c2=O)c1	i	i	i	i	45µM
O=C(NCC1CCCO1)c1ccc(C(=O)NCC2CCCO2)cc1 (stereo not given)	i	i	i	i	?
COc1ccc(S(=O)(=O)N(C(=O)c2ccncc2)c2ccc3oc4c(c3c2)CCCC4)cc1	i	i	i	i	i
N/C(=N\OS(=O)(=O)c1ccccc1)c1ccncc1	i	?	i	i	i[0.501 µM]
COc1ccc(NC(=O)C(NS(=O)(=O)c2cccc3nsnc23)c2ccccc2)cc1 (stereo not given)	i	nt	i	i	i
O=C(NCCNC(=O)c1ccco1)c1ccc(F)cc1	i	i	i	i	i
CCOC(=O)c1ccc(N=c2sc(C(=O)OC)cc(=O)n2Cc2ccco2)cc1	?	?	i	i	40µM
CCCCCc1cc(=O)oc2c(C(CCN3CCCC(C)C3)c3cc(OC)c(OC)c(OC)c3)c(OC)cc(OC)c12 (stereo not given)	?	i	i	i	?
O=C(Nc1nnc(S(=O)(=O)N2CCOCC2)s1)c1ccccc1F	i	i	i	i	i
C=CCn1c(SCC(=O)c2ccccc2)nnc1-c1ccc2c(c1)OCO2	35.5µM	?	i	i	20µM
COc1ccc(NC(=O)CN(C)C(=O)c2ccc(N3CCCCCC3)c([N+](=O)[O-])c2)cc1	?	i	i	i	50µM
Cc1cccc2sc(NNC(=O)c3cc(-c4cccs4)nc4ccccc34)nc12	?	3.5µM	i	i	32µM
O=C(Nc1ccccc1)c1nnsc1S(=O)c1ccc(Cl)cc1 (stereo not given)	?	i	i	?	?
CCOC(=O)N1CCN(CC(=O)NC(=O)Nc2ccc3c(c2)OCCO3)CC1	i	i	i	i	50.1µM
SMILES	JMJD2A Tudor inh	BAZ2B inh	HP1b chromo inh	GLS inhibitor	G9a block
CCc1ccc(NC(=O)C(=O)NCC(c2ccc3c(c2)OCO3)N2CCOCC2)cc1 (stereo not given)	i	i	i	i	i
C#CCOCCOCCOCCNc1nc(N2CCN(C(=O)CCCCCCCCCCNC(=O)[C@@H](CCC(=O)O)n3cc(CCCCCN)nn3)CC2)nc(N2CCN(C(=O)CCCCCCCCCCNC(=O)[C@@H](CCC(=O)O)n3cc(CCCCCN)nn3)CC2)n1	i	?	i	i	i[2.33 µM]
Nc1c(C(=O)c2ccc(Cl)cc2)sc2nsc(SCCN3CCOCC3)c12	i	i	i	i	nt
CC(Sc1nnc(-c2cccs2)n1N)C(=O)NCC1CCCO1 (stereo not given)	i	i	i	i	50µM
COCCNC(=O)C1(C)CCN(C(=O)c2ccc(SC(F)(F)F)cc2)C1 (stereo not given)	nt	nt	nt	i	nt
OC[C@@H]1CN(CCN2CCOCC2)C[C@H](n2cnc3c(NC4CCCC4)ncnc32)O1	nt	nt	nt	i	nt
O=C(CN1CCN(C(=O)N2CCOCC2)CC1)Nc1cc(Cl)ccc1Cl	i	i	i	i	i
Cc1c(P(=S)(c2ccccc2)c2ccccc2)c2ccccc2n1CCc1ccccc1	i	nt	nt	nt	nt
CN1C(C(=O)NCc2cccc(C(F)(F)F)c2)CC2Cn3c(nc4cc(Cl)c(Cl)cc43)C21 (stereo not given)	i	i	i	i	i
CCCCN(C(=O)c1cc(S(=O)(=O)N2CCOCC2)ccc1N1CCOCC1)c1ccccc1	nt	nt	nt	i	nt
O=C(Nc1cccnc1)Nc1cc(Cl)cc(Cl)c1	i	i	i	i	79µM
Oc1c(C(c2ccco2)N2CCOCC2)sc2ncnn12 (stereo not given)	i	i	i	i	40µM
COC(=O)c1ccc(C)c(NC(=O)CSc2sc3c(O)cc(=O)[nH]c3c2C#N)c1	50µM	50µM	i	i	?
COc1ccc(S(=O)(=O)N2CCN(C(=O)/C=C/c3ccco3)CC2)cc1	i	i	i	i	25µM
CC12COC3(P(=O)(c4ccccc4)c4ccccc4)CC1CCC23CP(=O)(c1ccccc1)c1ccccc1 (stereo not given)	i	71µM	i	i	?
CCCC(=O)OCCNc1cc(SCc2ccco2)c2nonc2c1[N+](=O)[O-]	?	25µM	?	i	20µM
C#CCN1C(=O)S/C(=C\c2ccc(-c3ccc(C(=O)O)cc3C)o2)C1=O	89.1µM	50.1µM	i	i	?
CCN(CC)CCNC(=O)CCn1c(=S)[nH]c2cc3c(cc2c1=O)OCO3	50.1µM	i	i	i	i[12.7 µM]
CCCNC(=O)c1ccc2c(c1)sc1nc(-c3ccc(C)cc3)cn12	i	i	i	i	i
CC(=O)c1c(C)[nH]c(C(=O)CSc2ccc(F)cc2)c1C	i	i	i	i	i
O=C(NC(=S)N1CCN(Cc2ccc3c(c2)OCO3)CC1)c1cccc(Br)c1	?	25µM	i	i	i
CCCC(C)c1nnc(NC(=O)C2CC(=O)N(CCc3ccc(F)cc3)C2)s1 (stereo not given)	?	i	?	?	7.9µM
Cc1ccc2nc(N(CCCN(C)C)C(=O)c3ccc(S(=O)(=O)N4CCc5ccccc5C4)cc3)sc2c1	?	?	?	i	71µM
Cc1ccc(C(=O)Oc2cc(-c3ccccc3)no2)cc1	i	i	i	i	i
COc1cccc(S(=O)(=O)N(C)C[C@H]2OCc3cnnn3CCCC(=O)N([C@H](C)CO)C[C@H]2C)c1	nt	nt	nt	i	nt
SMILES	JMJD2A Tudor inh	BAZ2B inh	HP1b chromo inh	GLS inhibitor	G9a block
Cc1cc(C)c(S(=O)(=O)N(C)CC(=O)NCc2ccncc2)c(C)c1	i	i	i	i	i
O=C(N=Nc1c(O)[nH]c2ccccc12)c1cccc(S(=O)(=O)Nc2ccccc2Cl)c1	28µM	?	i	i	i
O=C(NCCCn1ccnc1)Nc1cccc(Cl)c1	45µM	25µM	i	i	i
Cc1ccc2nc(C3CCN(C(=O)c4ccco4)CC3)[nH]c2c1	?	?	i	i	56µM
Cc1ccc(S(=O)(=O)N2CCNC(=O)C2)c(C)c1	i	i	i	i	56µM
CCOc1ccccc1N1CCN(Cc2cccc(OC)c2O)CC1	i	i	i	i	i
